C diff growth – C. difficile growth inhibitors, primary screen, HTS | Clostridium difficile clinical isolate growth, OD600, 24 h; hits give low values | hit rate 0.25% among 86,000 | growth activity, negative = inhibition, % at 16 µg/mL (by protocol);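 active means mean growth activity at or below -80% and every replicate also at or below -80%; inconclusive means mean at or below -80% but some replicate above -80%; inactive means mean growth activity above -80%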;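 further: 0% = DMSO wells and -100% = levofloxacin 16 µg/mL wells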
Pf Dd2 inh – P. falciparum Dd2 growth inhibitors, primary screen, SYBR Green fluorescence, single dose replicates; 72 h; hits give low values; activity change, % at 10 µM; hit rate 2.3% among 94,000; AID 1159554, 2015; in the data active means activity change below about -80%; inconclusive means no clear call, values can overlap the other calls
T cruzi growth-1 – T. cruzi intracellular proliferation inhibitors, primary screen, cell-based, beta-gal Tulahuen parasites, NIH3T3 host, luminescence. hit rate 5.9% among 77,000. T. cruzi beta-gal in NIH3T3, GalScreen luminescence, 90 h. inhibition, % at 8.34 µM;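 active means mean inhibition above about 93%, with at least 55% of replicates each passing it, limit read from the data, passing the limit was not always enough; inconclusive means only one of those two conditions holds; inactive means neither condition holds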
T cruzi growth-2 – T. cruzi intracellular proliferation inhibitors, confirmation, cell-based, NIH3T3 host, beta-gal parasite, luminescence, cherry-pick. AID 651739, 2012. hit rate 72% among 5,600. T. cruzi beta-gal in NIH3T3, GalScreen luminescence, 90 h. inhibition, % at 8.35 µM. shares compounds with T cruzi growth-1;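 active means mean replicate inhibition above about 95% and at least 55% of replicates individually reaching it, limit read from the data; inconclusive means only one of the two criteria is met; inactive means neither criterion is met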
T cruzi growth-3 – inhibitors of intracellular T. cruzi replication, confirmation, NIH3T3 host cells, beta-gal parasites, cherry-pick, set 2; T. cruzi beta-gal in NIH3T3, GalScreen luminescence, 90 h; AID 651740, 2012; hit rate 21% among 5,600; inhibition, % at 2.09 µM; shares compounds with T cruzi growth-1;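 active means mean inhibition above about 95%, with at least 55% of replicates also reaching it, limit read from the data; inconclusive means meets just one of the two conditions; inactive means meets neither condition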;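 further: plate controls were neutral control median for no effect and positive control median for full effect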
3T3 cytotox – cytotoxicity in mouse NIH/3T3 fibroblasts, confirmation, cytotoxicity control for T. cruzi proliferation inhibitor project, cell-based, cherry-pick, single point. shares compounds with T cruzi growth-1. NIH/3T3 viability, CellTiter-Glo ATP luminescence, 90 h. cytotoxicity (signal decrease), % at 8.35 µM. hit rate 14% among 5,600;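 active means mean signal decrease across replicates above about 35% based on untreated-well scatter, with enough replicates individually passing, limit read from the data; inconclusive means no rule stated though some were filed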;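 further: 0% = median of neutral control wells and 100% = median of positive control wells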
NIH3T3 tox 2 – NIH/3T3 fibroblast cytotoxicity, confirmation, cytotoxicity control, cell-based, cherry-pick, single point, set 2; NIH/3T3 viability, CellTiter-Glo ATP luminescence, 90 h; inhibition, % at 24.9 µM; shares compounds with T cruzi growth-1; hit rate 56% among 5,600;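 active means mean loss of cell viability signal at or above a set limit, and enough replicates individually reaching it; inconclusive means meets only the mean limit or only the replicate share; inactive means meets neither condition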;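 further: 0% = median of neutral control wells and 100% = median of positive control wells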
* marks the source's active call; other numbers are inactive results; ? = inconclusive; / = no result given. An excerpt weighted towards active compounds, which were near 6.7% of everything screened.

SMILES | C diff growth | Pf Dd2 inh | T cruzi growth-1 | T cruzi growth-2 | T cruzi growth-3 | 3T3 cytotox | NIH3T3 tox 2
CN1c2ccc(C#Cc3cccnc3)cc2[C@@H]2[C@@H](CCN2C(=O)C2CCC2)[C@H]1CO | -15 | -67 | / | / | / | / | /
c1cncc(-c2ccc(C3[C@@H]4CN(Cc5ccc6c(c5)OCO6)C[C@H]3N4)cc2)c1 (some centres undefined) | -4 | -37 | / | / | / | / | /
C[C@@H]1CN([C@H](C)CO)C(=O)c2cc(NC(=O)C3CC3)ccc2O[C@@H]1CN(C)CC1CCCCC1 | 7 | 34 | -45 | / | / | / | /
C[C@@H]1CN([C@@H](C)CO)C(=O)c2cc(NS(C)(=O)=O)ccc2O[C@H]1CN(C)Cc1ccc(C(F)(F)F)cc1 | -4 | -38 | 82 | / | / | / | /
C[C@H]1CCCCO[C@@H](CN(C)S(=O)(=O)c2ccccc2)[C@@H](C)CN([C@@H](C)CO)C(=O)c2cc(NS(=O)(=O)c3ccc(F)cc3)ccc2O1 | -16 | -84* | 101* | 107* | 64 | -5 | 12
COc1ccc(S(=O)(=O)Nc2ccc3c(c2)C(=O)N([C@@H](C)CO)C[C@H](C)[C@@H](CN(C)C(=O)Nc2ccc(C(F)(F)F)cc2)OCCCC[C@H](C)O3)cc1 | 2 | -75 | 60 | / | / | / | /
O=C(Cc1ccncc1)N1CC[C@@H]2[C@H](CO)Nc3ccc(-c4ccccc4F)cc3[C@@H]21 | -2 | -63 | 112* | 107* | 69 | 17 | ?
C[C@H](CO)N1C[C@H](C)[C@H](CN(C)S(=O)(=O)c2cn(C)cn2)OCCCC[C@H](C)Oc2ccc(NC(=O)CCC(F)(F)F)cc2C1=O | -7 | 8 | 57 | / | / | / | /
CCC(=O)N1CC2(CN(C(=O)Cc3ccccc3)C2)c2c(n(C)c3cc(OC)ccc23)[C@H]1CO | 2 | -68 | / | / | / | / | /
O=C(NCCc1ccccc1)[C@@H]1[C@@H](CO)[C@@H]2Cn3c(cccc3=O)[C@H]1N2C(=O)C1CCC1 | 0 | -7 | ? | -15 | 11 | -21 | 0
CC(=O)N1[C@H](CO)[C@H](c2ccccc2)[C@H]1CN(CC1CCC1)C(=O)CN(C)C | -8 | 0 | 101* | ? | 0 | -23 | -13
C[C@H](CO)N1C[C@H](C)[C@H](CN(C)S(=O)(=O)c2ccc(F)cc2)OCCCC[C@H](C)Oc2ccc(NC(=O)Nc3ccc(C(F)(F)F)cc3)cc2C1=O | / | -31 | 93 | / | / | / | /
C[C@@H]1CN([C@H](C)CO)C(=O)c2cc(NS(=O)(=O)c3ccc(F)cc3)ccc2O[C@H]1CN(C)S(C)(=O)=O | -2 | 16 | 27 | / | / | / | /
C[C@@H]1CCCCO[C@@H](CN(C)CC2CC2)[C@H](C)CN([C@H](C)CO)C(=O)c2cc(NC(=O)Nc3ccc(F)cc3)ccc2O1 | 3 | 12 | 83 | / | / | / | /
N#Cc1cccc(-c2ccc3c(c2)[C@H]2[C@H](CCN2C(=O)c2ccc4c(c2)OCO4)[C@@H](CO)N3)c1 | -4 | -75 | 97* | 103* | 100* | 10 | 37*
C[C@@H]1CCCCO[C@@H](CN(C)Cc2ccncc2)[C@H](C)CN([C@H](C)CO)C(=O)c2cc(NS(=O)(=O)c3ccc(Cl)cc3)ccc2O1 | -12 | 6 | ? | 96* | 55 | -7 | -7
C[C@@H]1CN([C@@H](C)CO)C(=O)Cc2cc(NC(=O)CCCN(C)C)ccc2O[C@H]1CN(C)S(C)(=O)=O | -2 | 17 | -9 | / | / | / | /
CC(C)CC#Cc1ccc2c(c1)O[C@@H](CN(C)Cc1ccccc1F)[C@@H](C)CN([C@H](C)CO)S2(=O)=O | / | -49 | ? | 97* | 108* | 0 | 105*
COc1ccc(S(=O)(=O)N(C)C[C@H]2Oc3ccc(NC(=O)C4CCCCC4)cc3C(=O)N([C@@H](C)CO)C[C@@H]2C)cc1 | -1 | -38 | 3 | / | / | / | /
O=C([C@@H]1[C@@H](CO)[C@@H]2Cn3c(cccc3=O)[C@@H]2N1CC1CCCC1)N1CCOCC1 | -3 | -7 | 3 | / | / | / | /
COc1ccc(CNC(=O)C[C@H]2CC[C@@H]3[C@@H](COc4ccc(NC(C)=O)cc4C(=O)N3C)O2)cc1 | 6 | -7 | -14 | / | / | / | /
COc1cc(CN2CC3(CN(C(=O)Nc4cccc(F)c4)C3)c3c(n(C)c4cc(OC)ccc34)[C@H]2CO)cc(OC)c1 | 49 | -67 | / | / | / | / | /
O=S(=O)(Cc1ccccc1)N1CCCCN2[C@H](CO)[C@H](c3ccc(C#Cc4ccccc4)cc3)[C@H]2C1 | 22 | -67 | -2 | / | / | / | /
CCCNC(=O)N1C[C@@H](C)[C@@H](OC)CN(C)C(=O)c2cc(NC(C)=O)ccc2OC[C@H]1C | 4 | 20 | -24 | / | / | / | /
C[C@H]1CN([C@@H](C)CO)C(=O)c2cccc(NC(=O)c3nc4ccccc4s3)c2O[C@H]1CN(C)C(=O)Nc1cccc2ccccc12 | / | -27 | 74 | / | / | / | /
SMILES | C diff growth | Pf Dd2 inh | T cruzi growth-1 | T cruzi growth-2 | T cruzi growth-3 | 3T3 cytotox | NIH3T3 tox 2
C[C@@H]1CN([C@@H](C)CO)C(=O)c2cc(N(C)C)ccc2O[C@H]1CN(C)C(=O)NC1CCCCC1 | -1 | 5 | -11 | / | / | / | /
C[C@@H]1CCCCO[C@H](CN(C)C(=O)c2ccncc2)[C@H](C)CN([C@H](C)CO)C(=O)c2cc(NC(=O)c3ccccc3)ccc2O1 | -1 | -7 | 97* | 23 | -17 | 12 | 11
CC(C)NC(=O)N(C)C[C@@H]1Oc2cc(-c3ccncc3)ccc2S(=O)(=O)N([C@@H](C)CO)C[C@H]1C | -3 | 0 | 111* | 83 | 84 | 10 | 16
Cc1ccc(S(=O)(=O)N(C)C[C@@H]2OCCCC[C@H](C)Oc3ccc(NC(=O)c4ccccc4)cc3C(=O)N([C@H](C)CO)C[C@H]2C)cc1 | / | -81* | 101* | 99* | 27 | 9 | 49*
COc1ccc(S(=O)(=O)N[C@H]2CC[C@@H](CC(=O)NCCc3ccccc3)O[C@@H]2CO)cc1 | -2 | -7 | / | / | / | / | /
CCC(=O)N1CCCCN2[C@H](CO)[C@H](c3ccc(C#Cc4cccnc4)cc3)[C@H]2C1 | -1 | 11 | 101* | 100* | 39 | 4 | -11
Cc1ccc(S(=O)(=O)Nc2ccc3c(c2)C(=O)N([C@H](C)CO)C[C@H](C)[C@@H](CN(C)C(=O)Nc2ccc(C(F)(F)F)cc2)OCCCC[C@@H](C)O3)cc1 | -7 | -54 | 101* | 105* | 72 | 1 | 17
C[C@@H]1CN([C@@H](C)CO)S(=O)(=O)c2ccc(C3=CCCC3)cc2O[C@@H]1CN(C)CC1CCOCC1 | / | 48 | / | / | / | / | /
C[C@H]1CN([C@@H](C)CO)C(=O)c2cccc(NC(=O)Nc3cccc4ccccc34)c2O[C@@H]1CN(C)C(=O)Nc1ccc(F)cc1 | 2 | -3 | 15 | / | / | / | /
